Measurements taken from PubChem BioAssay AID1508600 (Functional Genomics Laboratory (NCATS/FGL), 2020).
In all, about 53,000 sequences went through this assay and about 3,700 (7%) were called active.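 How the source made its calls: active means gene knockdowns whose robust z-score for IL-1 alpha signal is at least 2 or at most -2, so actives lie on both sides; inactive means the rest.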 The sample as a whole holds a higher share of actives than the screen did.

test: Components of the Cytosolic LPS Sensing Pathway: Gene Identification via Genome-wide siRNA Screen; details: RAW264.7 macrophages, IL-1a HTRF, actives lie on both sides, screened at 100 nM (by protocol), cells primed 5 h with Pam3CSK4 first;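 further: robust z of the log signal after scaling to non-targeting control siRNA wells of the plate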
Procedure, shortened: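 Using IL-1a HTRF as read-out, the screen measured release from RAW264.7 cells after 48h siRNA knockdown (100 nM), 5 h Pam3CSK4 priming and 24 h cytosolic LipidA. Values were expressed relative to negative-control wells as robust z-scores.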

z-score, active:
GGAGAAACUGGACAACCUGTT against Eno2 4.12, GGUUUUAGGACACCUGGUUTT against Gys1 2.13, GGAUUCCAGAGAAAUGUGATT against Lrrc66 -2.62, GGCUUUUGGCUUCAACCCUTT against Slc39a14 -2.24, GGUUCUGAGUAUUUAAAGCTT against Nt5dc3 2.21, GCUGAAGAGGCGCAUACAUTT against 2610318N02Rik 3.07, GGAGACUUAUAACAUGUUUTT against Habp2 2.19, GGGACUAAGAUGAAGCUGATT against Fam43a -2.18, GGUUUGGCAAACAUUUCAUTT against Akr1c20 2.02, GGAGACCUUCCAGAACACATT against Mesd 2.38, GCCAGAUCUGUUAACCGCCTT against Gzmk 2.15

z-score, inactive:
GCCAGAAUCUGUUGUGAACTT against Gfpt1 0.0747, GCGACAAGAGGCUUUAGCATT against Selenos 0.692, GGAGGCUGUUGUGGAUCUUTT against Acin1 1.03, CCUGUGCUCUGAGUUUGGCTT against Tmem270 0.00319, GGAUAUAACUGCUAUGGUUTT against Rhebl1 -0.241, CCACAUGUUUGUCUCAAAATT against Gskip 1.28, GCUGGCUUUAAAAAUAUCUTT against Nt5dc3 0.174, GGGACCAGAUGAAGAAGGATT against Coq4 0.267, GGUGAAUCUAUUUACCUGCTT against Fam71d 0.317, CGAUCACCUUAGUAAAUACTT against Ykt6 0.233, CCGGAGUUAUACCGUAAGATT against Plaur -0.671, CCAGUUGACAGGUUUGAUCTT against Habp4 -0.255, GGCCUGUAGUCAAUGGAAATT against Magi2 -0.382, CCUAGAUUCGGACAAGGAUTT against Kctd5 -0.424, GGAAAGGAACUAGCAACGATT against Art3 -0.642, CCUUCUAAACACUUGACUUTT against Ugt2b5 0.106, GGACAAUGGGAGCUAUCGATT against Gpld1 -1.73, GGGUCACGGGAACUCAAAATT against Mlf1 -0.608, GGACACAGGACUCUACACCTT against Psg16 0.293, GCCAUGUAGCACGUAACAGTT against Haus6 -0.368, CCCUGCUUCGUGUGCUAUUTT against C130074G19Rik 0.499, GGAAGGAAGGAAUAAAACUTT against Fitm2 -0.981, CCAGGAUUCCGACUGAAUCTT against Oscp1 -0.367, GGGUGAAUUUCCACCUUAUTT against Sgce -0.521, GCACAGCUAAACUUAACUATT against Taz 0.711, CCGUGUGGUCUGAUAAAAGTT against Fbxl8 -0.714, GGUGCUAUGGAAAAUCAAGTT against Dcaf1 -1.04, GGAAAGGAACAUAUUUGACTT against Gss 0.0774, GGAGUUGAUUGAGGUAAAGTT against Mettl3 -1.83, GGUUCAAAGGUGAUGGUGUTT against Dab2 0.273, GGGUUAAUCCCUAUCUCUUTT against Tfe3 0.419, GAUACUUGGCUCCUAGAAGTT against Olfr803 -1.22, GGCAAACUGUCUCUUCAGATT against Pim1 -0.131, CCCUGUAUAUUGCAUUUCCTT against Pcdhb21 0.198, GGUGGAGAUCAAACCAGAGTT against Rps15 1.4, GGAGUCCUACGUCAAAGAATT against Pigz -0.251, GGAAGUGAAGACCUUCUUCTT against St3gal4 -0.898, GGCCUUGGCAAUUAUUUGUTT against Syap1 -0.0759, GGUAUCUUUAGGUUUCUGGTT against Vmn2r37 0.499, GCAGAGCGGGAUUUCAUUCTT against Sh3glb2 -1.23, CGCAGUCCUUGACAUUAAATT against Rab3a 0.0328, CGUGGAACAUAAGAAUGGATT against Gapdhs 0.269, GCGAGAUUGGUGCAAAACUTT against Grem1 -1.43
